VACV mCherry inh: qHTS for Stage-Specific Inhibitors of Vaccinia Orthopoxvirus: mCherry Reporter Primary qHTS. actives 0.63% (n = 310,000). Vaccinia virus mCherry reporter infection, fluorescence. Potency, µM (doses to about 36.5 µM), for the others: at the highest dose activity change, negative = inhibition, usual class: inhibitors. AID 720579, 2013; calls by dose curve; tested in A549 cells; further: potency means the concentration at half of the fitted maximal effect; on the % scale 0 is the no-effect control and ±100 the full control effect; nearly all actives have a fitted effect of over 35% in size
VACV Venus inh: qHTS for Stage-Specific Inhibitors of Vaccinia Orthopoxvirus: Venus Reporter Primary qHTS. Vaccinia virus Venus reporter expression, fluorescence. actives 0.46% (n = 330,000). Potency, µM (highest dose often 36.5 µM), inactives show at the highest dose activity change, negative = inhibition, hits mostly inhibitors; calls by dose curve; tested in A549 cells; further: potency means the concentration at half of the fitted maximal effect; on the % scale 0 is the no-effect control and ±100 the full control effect; nearly all actives have a fitted effect of over 30% in size
Cycloheximide cs: Cycloheximide Counterscreen for Small Molecule Inhibitors of Shiga Toxin | cell reporter, cycloheximide protein synthesis inhibition counterscreen | max response, % | actives 12% (n = 300,000) | AID 2314, 2010; in the data active means max response mostly above about 13%, no sharp cut-off; inactive means mostly below about 14%; further: read at 38.3 µM for the half of the compounds with a filed dose; 0% is about no effect
MARV entry inh: qHTS for inhibitors of binding or entry into cells for Marburg Virus. Marburg virus pseudotyped entry inhibition, cell reporter. actives 1.8% (n = 300,000). Potency, µM (highest dose often 37.8 µM), inactives show at the top dose activity change, negative = inhibition, most hits filed as inhibitors; calls by dose curve; tested in HEK293 cells; further: potency means the concentration at half of the fitted maximal effect; on the % scale 0 is the no-effect control and ±100 the full control effect
Shiga inhibitor: A qHTS for Small Molecule Inhibitors of Shiga Toxin; Vero cells, Shiga toxin protein synthesis inhibition reporter; inhibition, % at 38.7 µM; actives 9.2% (n = 290,000); AID 2315, 2010; in the data active means inhibition mostly above about 28%, no sharp cut-off; inactive means mostly below about 43%; further: 0% is about no effect
LASV entry inh: qHTS for Inhibitors of binding or entry into cells for Lassa Virus. Lassa virus pseudotype entry inhibition, cell reporter. Potency, µM (titrated, usually from 37.9 µM), for the others: top-dose activity change, negative = inhibition, hits mostly inhibitors. actives 1.2% (n = 300,000); calls by dose curve; tested in HEK293 cells; further: potency means the concentration at half of the fitted maximal effect; on the % scale 0 is the no-effect control and ±100 the full control effect; nearly all actives have a fitted effect of over 50% in size
Starred values were filed as active, the others as inactive; i = inactive; ? = inconclusive; . = no result shown; + = active, no number; [ ] = dose if it differs, or a comment. The full list was thinned out, with hits kept by preference.

SMILES	VACV mCherry inh	VACV Venus inh	Cycloheximide cs	MARV entry inh	Shiga inhibitor	LASV entry inh
CCOC(=O)N/N=C/c1ccccc1OCc1ccc(Cl)cc1	-13%	-21%	34*	?	50*	-9%
CN1c2ccccc2[C@@]2(O)C(=O)[C@@]1(C)[C@@H]1CCC=C[C@H]12	.	.	.	10%[14.2 µM]	.	?
O=C(Nc1ccc(NC(=S)NC(=O)c2cccs2)cc1)c1ccco1	i	-27%	-2	?	18	-8%[46.1 µM]
COC(=O)Nc1ccc(S(=O)(=O)N2CCCc3ccccc32)cc1	.	.	18*	?	41*	-43%
CC(=O)c1cccc(NC(=S)NCCC2=CCCCC2)c1	-17%[1.46 µM]	-24%	33*	?	47*	?
C#CCN(C[C@@H]1[C@@H](OC(=O)Nc2cccs2)[C@@H](OC(=O)Nc2cccs2)Cn2c(=O)ccc(=O)n21)S(=O)(=O)c1ccc(C)cc1	?	8.9µM*	.	.	.	.
O=C(NC1CCCC1)c1ccc(CS(=O)(=O)Cc2ccccc2F)o1	.	.	-1	.	-6	.
COc1cc(/C=N/NS(=O)(=O)c2ccc3ccccc3c2)ccc1OCCN1CCOCC1	-14%	-14%	18*	?	25	13%
COc1cc(-c2nc3ccccn3c2/N=C/c2ccc(F)cc2)ccc1O	-16%	-9%	16*	22%[46.1 µM]	24	17%[46.1 µM]
Fc1cccc(Cl)c1CSC1=NCCS1	-13%	-6%	35*	11%[46.1 µM]	62*	8%
CC(C)c1c(C(=O)N(C)C2CCN(C)CC2)cnn1-c1nccc(-c2ccco2)n1	i	-9%	.	.	.	.
O=C1[C@H]2[C@H]3[C@H](O)[C@H](O)C/C(=N\OCc4ccccc4)[C@@H]3CC[C@H]2C(=O)N1C1CCCCC1	.	.	.	-14%[14.2 µM]	.	.
COc1cccc(N2CCN(C(=O)CN3CCSc4ccc(S(=O)(=O)N(C)C)cc43)CC2)c1	6%	4%	.	.	.	-9%[46.1 µM]
CN(Cc1ccon1)C(=O)CCc1nnc(CCCCc2ccccc2)o1	i	-4%	-1	5%[46.1 µM]	-10	-4%[46.1 µM]
Cc1ccn(CCC(=O)N2CCc3ccccc32)n1	.	.	25*	.	26	.
COc1ccc(C2=NS(=O)(=O)N(C)C(C(=O)Nc3ccc4c(c3)OCO4)=C2)cc1OC	-12%	-14%	20*	.	11	.
CCOc1ccc(OCCN2CCCCC2)cc1	-15%	-8%	7	1%	23	-2%
Cc1ccc(NC(=O)c2c(C)oc3ncn(CC(C)C)c(=O)c23)nc1	-26%	-17%	.	.	.	27%[46.1 µM]
COc1ccc(/C=C/C(=O)C2CC2)cc1Cn1nc(C)c([N+](=O)[O-])c1C	-7%	-14%	-2	?	-5	4%
CCOC(=O)N1CCN(CC(c2ccccc2)c2ccccc2)CC1	.	.	-2	.	.	.
COC(=O)c1sccc1NC(=O)CSc1cccc(Cl)c1Cl	-1%	19%	12*	26%	27	10%
CC(=O)NCCN=Cc1sc2ccccc2c1O	-8%	-4%	40*	21%	68*	-5%
CCCn1cnc2sc(C(N)=O)c(C)c2c1=O	?	-22%	7	-20%	24	19%
Cc1nnc(SCc2nnc(-c3cccs3)o2)s1	-1%	-16%	37*	8%	35	?
CCCCCC(=O)N1C[C@H](O)[C@@H](n2cc(COC(=O)c3ccccc3)nn2)C[C@@H]1c1ccc(OC)cc1	i	-6%	.	.	.	.
SMILES	VACV mCherry inh	VACV Venus inh	Cycloheximide cs	MARV entry inh	Shiga inhibitor	LASV entry inh
Cc1ccc(C(=O)NCCc2nnc3n2CCN(Cc2ccnc4ccccc24)CC3)c(C)c1	-13%	-14%	.	.	.	.
O=C(Nc1nc2c(Cl)ccc(Cl)c2s1)c1ccco1	-11%	-25%	-4	.	-12	.
Cc1ccccc1CSCCNC(=O)Nc1ccccc1	.	.	15*	.	24	.
Cc1cc(C)n(C(=O)CCCn2nc(C)c([N+](=O)[O-])c2C)n1	i	-5%	7	-1%[46.1 µM]	-14	-18%[46.1 µM]
O=C(NCC1CCCO1)c1ccccc1 (configuration not stated)	.	.	3	?	27	0%
Cc1cccc(NC(=O)CCn2ccnc2C)c1	.	-7%	21*	2%	50*	12%
NC[C@H]1O[C@@H](n2ccc(N)nc2=O)[C@H](O)[C@@H]1O	35%	-9%	.	.	.	.
CCOC(=O)c1cc2nc(-c3ccccc3)cc(C)n2n1	i	-3%	-3	-2%	.	10%
O=C(COc1ccc2ccccc2c1)N1CCNCC1	-10%	-2%	12*	16%[46.1 µM]	52*	?
O=C1NC(c2ccc(Cl)cc2)Oc2ccccc21 (configuration not stated)	.	.	1	.	1	.
O=C(NCC(=O)N1CCN(c2ccccc2O)CC1)c1ccccc1	-15%	-5%	44*	?	77*	12%[46.1 µM]
CN1CCN(C(=O)CN(C2CCCCC2)S(=O)(=O)c2ccc(Br)cc2)CC1	i	-9%	0	-20%	18	-26%
CCOc1ccc(N2C(=O)S/C(=C\c3ccc(O)c(OCC)c3)C2=O)cc1	.	.	-4	.	13	.
CCn1cc(Br)c(C(=O)Nc2nccs2)n1	-1%	0%	27*	15%	73*	15%
CN(C(=O)Nc1cccc(C(F)(F)F)c1)C1CCCCC1	0%[7.34 µM]	-1%[7.34 µM]	-3	-5%[46.1 µM]	17	?
Cc1sc(NC(=O)/C=C/c2ccc3c(c2)OCO3)nc1-c1ccccc1	-24%	-21%	-1	?	11	?
CCc1ccc(/C=N/NC(=O)c2c[nH]c3ccccc23)s1	?	?	49*	21%	91*	?
Cc1[nH]c2ccccc2c1CCNC(=O)c1ccc2nccnc2c1	-12%	-8%	15*	12%	.	?
O=c1c2ccccc2oc2ncccc12	-14%	-12%	55*	?	57	19%
O=C1CCS/C(=N\N=C\c2ccc(Cl)cc2Cl)N1	-15%	-21%	16*	-2%	24	7%
CCC(=O)Oc1ccc(/C=C(\C#N)c2nc3ccccc3[nH]2)cc1OC	?	21%	.	.	.	22%[46.1 µM]
NNc1nc2cc3c(cc2s1)OCCO3	.	.	32*	.	64*	.
CCN(CC)c1ccc2cc(/C(N)=N/NC(=O)c3cccs3)c(=O)oc2c1	.	.	14	.	9	.
COc1ccc(C2CC(=O)c3cnn(-c4nc(C)cc(C)n4)c3C2)cc1 (configuration not stated)	.	.	-4	.	-6	.
CC(=O)Nc1cccc(-c2csc(Nc3ccc(C)cn3)n2)c1	?	?	69*	?	98*	1.8µM*
CCOc1cc(/C=N/NC(=O)c2cc(C)[nH]n2)ccc1OC(=O)c1ccc([N+](=O)[O-])cc1	.	.	7	2%	16	.
c1ccc2c(Nc3ccc4c(c3)OCCO4)c3c(nc2c1)CCCC3	?	?	14	?	-3	7.9µM*

Screens from PubChem.
